Source: PubChem (The Scripps Research Institute Molecular Screening Center)
TTR transcr act: increases transthyretin transcription | SH-SY5Y TTR promoter Gaussia luciferase, luminescence; 100% = recombinant luciferase protein wells | activation, % at 16.7 µM | 92,000 compounds, 1.3% hits | AID 1117267;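 active = activation above the mean of all tested compounds plus 3 SD, cut at about 9.5% in these data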;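 also: cells exposed to compounds for one day before reading; 0% = median of all test compound wells on the plate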
TTR inh HuH7: counter-screen for TTR activators: TTR transcription inhibitors in HuH7 cells; shares compounds with TTR transcr act; HuH7 TTR promoter-Gaussia luciferase reporter, luminescence; inhibition, % at 16.7 µM; 1,100 compounds, 4% hits;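 active = average inhibition above the solvent-only control wells' mean plus 3 SD, cut at about 15% in these data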;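 also: 0% = cells with DMSO only and 100% = cells with inhibitor control FD; inhibitors lower well luminescence so higher value means more inhibition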
TTR act confirm: confirmation of human transthyretin transcription activators; SHSY5Y TTR promoter Gaussia luciferase, luminescence; 100% = purified Lucia enzyme wells, no cells; shares compounds with TTR transcr act; AID 1117280; activation, % at 16.7 µM; 1,100 tested, under 10 active;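 active = mean activation above a set limit taken from the earlier primary screen, cut at about 11% in these data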;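 also: 0% = DMSO-treated cells and 100% = recombinant Lucia luciferase without cells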
* hit, by the source's call. This is one part of a sample in which hits are shown more often than they occur.

How did O=C(NCc1ccccc1Cl)O[C@H]1CC[C@@]23CCCN2C(=O)CCC[C@H]3C1 do in these assays?
TTR transcr act: -0.1

What do the screens show for `C[C@H](CO)N1C[C@H](C)[C@@H](CN(C)S(C)(=O)=O)Oc2ccc(NC(=O)Nc3ccccc3)cc2C1=O`?
TTR transcr act: 1.9

What do the screens show for `O=C(CCc1nnc(CCCc2ccccc2)o1)N1CCCCCC1`?
TTR transcr act: -1.4

Results for c1ccc(-c2nnc(-c3ccccn3)c(-c3ccccn3)n2)nc1 ?
TTR transcr act: -0.9

What do the screens show for `Cc1ccccc1NC(=O)O[C@H]1CC[C@@]23CCCN2C(=O)CCC[C@H]3[C@H]1C`?
TTR transcr act: 0.3

What do the screens show for `Brc1cccc(-c2nc3ccc(Br)cn3c2Cc2ccccc2)c1`?
TTR transcr act: 21.7*; TTR inh HuH7: -2.5; TTR act confirm: -1.0

Results for Cc1ccc(Cn2cc(COC(=O)NCCc3c[nH]c4ccccc34)nn2)cc1 ?
TTR transcr act: -1.2

Results for COC(=O)[C@@]12CCCCC3=C1N(CCC3)C(=O)[C@H]2CC(=O)NCCC(C)C ?
TTR transcr act: -0.2

How did COc1cccc(S(=O)(=O)N(C)C[C@@H]2OCc3cn(nn3)CCCC(=O)N([C@@H](C)CO)C[C@H]2C)c1 do in these assays?
TTR transcr act: 11.4*; TTR inh HuH7: -7.5; TTR act confirm: 0.6

Results for Cc1cc(C)n2nc(C(=O)OCC(=O)c3ccccc3)nc2n1 ?
TTR transcr act: -0.1

How did COc1cccc(NC(=S)N(Cc2cccc(Br)c2)CC2CCC(C(=O)O)CC2)c1 (stereo not given) do in these assays?
TTR transcr act: 0.6

How did COc1ccc2c(CCN3C(=O)c4ccccc4C3=O)c(-c3c(CCN4C(=O)c5ccccc5C4=O)c4ccccc4n3C(=O)OC(C)(C)C)[nH]c2c1 do in these assays?
TTR transcr act: 0.1

What do the screens show for `O=C(NCc1cccnc1)Nc1ccccc1C(F)(F)F`?
TTR transcr act: 1.0

Results for S=c1[nH]ncn1/N=C/c1ccccc1 ?
TTR transcr act: 17.5*; TTR inh HuH7: -4.6; TTR act confirm: -0.4

What do the screens show for `CN(Cc1ccccc1)C(=O)Cn1cccc1C(=O)c1ccccc1`?
TTR transcr act: -1.2

What do the screens show for `CC1(C)CC2CC(C)(CN2C(=O)c2ccc([N+](=O)[O-])cc2[N+](=O)[O-])C1` (stereo not given)?
TTR transcr act: 2.0

What do the screens show for `COC(=O)[C@@H]1CCCN1Cc1c(C(=O)N2CCOCC2)nc2c(C)cccn12`?
TTR transcr act: 2.6

What do the screens show for `COC(=O)[C@@]1(Sc2ccc(C)cc2)CC(=O)N(c2ccccc2)[C@@H]1c1ccccc1`?
TTR transcr act: -2.6

What do the screens show for `CC(O)CCC(=O)NNC1CC(=O)N(c2ccccc2)C1=O` (stereo not given)?
TTR transcr act: 2.8

How did CN(CC(=O)Nc1ccc(S(N)(=O)=O)cc1)C1CCCCC1 do in these assays?
TTR transcr act: -1.2

What do the screens show for `Cc1csc(SCC(=O)NC23CC4CC(CC(C4)C2)C3)n1`?
TTR transcr act: 11.3*; TTR inh HuH7: -6.6; TTR act confirm: 0.9

What do the screens show for `CCOC(=O)CN(C(=O)COc1nc(C)cc(C)c1C#N)c1ccc(F)cc1`?
TTR transcr act: -0.8

How did COc1ccccc1CNC1CCC12CCC(c1ccccc1)CC2 (stereo not given) do in these assays?
TTR transcr act: 0.3

Results for O=S(=O)(Oc1ccc(C(=S)N2CCOCC2)cc1)c1ccc(Cl)cc1 ?
TTR transcr act: -0.8

What do the screens show for `COc1cc(S(=O)(=O)NC2CCCCC2C)ccc1-n1cnnn1` (stereo not given)?
TTR transcr act: 14.0*; TTR inh HuH7: -10.6; TTR act confirm: -0.2

How did CCC[C@H]1[C@@H](NC(=O)c2cccc(Cl)c2)CC[C@@]23CCCN2C(=O)CCC[C@@H]13 do in these assays?
TTR transcr act: 0.3

How did Cc1ccc(CNC(=O)Cc2ccc(-c3ccccc3)cc2)cc1 do in these assays?
TTR transcr act: 12.6*; TTR inh HuH7: 52.7*; TTR act confirm: -2.0

What do the screens show for `C[C@H]1CN([C@@H](C)CO)C(=O)Cc2cc(NC(=O)CCC(F)(F)F)ccc2O[C@H]1CN(C)CC1CC1`?
TTR transcr act: 1.2

What do the screens show for `CCOC(=O)CCSc1nc(C)c2cc(C)c(C)cc2n1`?
TTR transcr act: 14.5*; TTR inh HuH7: -4.7; TTR act confirm: -1.7

What do the screens show for `COc1ccc(N(C(=O)c2ccco2)C(C(=O)NC2CCCCC2)c2ccccc2)cc1` (stereo not given)?
TTR transcr act: -1.1

What do the screens show for `CCCC1CCC2(CC1)CCC2OC(=S)Nc1ccccc1Cl` (stereo not given)?
TTR transcr act: 1.7

What do the screens show for `COC(=O)[C@]12CCCCC=C1N(Cc1ccc(OC)cc1)C(=O)[C@@H]2CC(=O)NCc1ccc(OC)c(OC)c1`?
TTR transcr act: -2.2

What do the screens show for `O=C(CN1C(=O)N/C(=C\c2ccccc2OCc2ccc(C(=O)O)cc2)C1=O)Nc1ccc(F)cc1`?
TTR transcr act: -1.8

Results for C=CCn1c(C)cc(C(=O)CSc2nc(N)cc(N)n2)c1C ?
TTR transcr act: 1.9

What do the screens show for `CSc1ccccc1C(=O)Nc1nccs1`?
TTR transcr act: -0.8

What do the screens show for `COc1cccc(NC(=O)C2Cc3ccccc3CN2C(=O)c2ccco2)c1` (stereo not given)?
TTR transcr act: 1.2

How did Cc1cc(S(=O)(=O)Nc2ccc(C(=O)NCCN3CCOCC3)cc2)ccc1F do in these assays?
TTR transcr act: -0.4

Results for Cc1ccccc1Cn1ccc2ccc(-c3ccc4ccn(Cc5ccccc5)c4c3)cc21 ?
TTR transcr act: -0.7

How did CCc1ccccc1NC(=O)C1CCCN1S(=O)(=O)c1ccc(-c2ccc(=O)[nH]n2)s1 (stereo not given) do in these assays?
TTR transcr act: 0.9

Results for CN(CCc1ccccc1)C(=O)c1cccc(NC(=O)Cc2cccc(NC(=O)C3CCN(C(=O)C4CCCCC4)CC3)c2)c1 ?
TTR transcr act: -2.2

How did CCN(CC)c1ccc(N=Cc2ccccc2[N+](=O)[O-])cc1 do in these assays?
TTR transcr act: -3.0

What do the screens show for `CC(=O)Nc1sc2c(c1-c1nc3ccccc3s1)CCCNC2`?
TTR transcr act: 7.3

Results for O=C(NCc1cccc(Cl)c1)NC(=O)c1csc([N+](=O)[O-])c1 ?
TTR transcr act: 11.9*; TTR inh HuH7: -8.5; TTR act confirm: -0.3

Results for NC(=O)[C@@H]1CCCN1Cc1nc(-c2cccs2)no1 ?
TTR transcr act: -0.2

Results for Nc1cc(C(=O)N2CCN(c3cccc(Cl)c3)CC2)ccc1N1CC2CC(C1)c1cccc(=O)n1C2 (stereo not given) ?
TTR transcr act: -2.0

What do the screens show for `CCCN(CCC)CCCNC(=O)C1c2cc(OC)c(OC)cc2C(=O)N(C)C1c1cccnc1` (stereo not given)?
TTR transcr act: 0.5

What do the screens show for `Cc1cc(C)n(CCOc2ccc(Br)cc2)n1`?
TTR transcr act: 10.1*; TTR inh HuH7: -18.4; TTR act confirm: 0.4

How did COc1ccc(Sc2cccc3c2S(=O)(=O)N([C@H](C)c2ccccc2)C[C@@H](COCc2ccccc2)O3)cc1OC do in these assays?
TTR transcr act: -1.4

How did O=C(NCc1ccccn1)[C@@H]1CCCN1C(=O)[C@@H]1CCCN1C(=O)c1cccc(Cl)c1 do in these assays?
TTR transcr act: 0.0

What do the screens show for `C#CCCC(=O)Nc1sc2c(c1-c1nc3ccccc3s1)CCN(C(C)C)C2`?
TTR transcr act: -0.1
